Source: PubChem BioAssay (EPA / NIEHS)
Activity calls are given as the source filed them. The calls were made as follows: active = hit-call score of the fitted dose curve at least 0.9, where 1 is the maximum; inactive = score below 0.9.

Tests used:
[1] = ATG_E_Box_CIS: Attagene CIS-FACTORIAL HepG2 Assay for human Enhancer Box (E-box) (AID 2282936); conditions: HepG2 E-box cis-reporter transcription, actives raise or lower the signal
How it was run: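 E-box-driven reporter transcripts measured in transiently transfected HepG2 after 24 h exposure: RNA reverse-transcribed, PCR-amplified, fluorescently labelled, digested and resolved by capillary electrophoresis. Gain or loss relative to DMSO.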

[2] = ATG_M_61_CIS: Attagene CIS-FACTORIAL HepG2 Assay for M61 Transcription Factor (Internal Marker) (AID 2282937); conditions: HepG2 Attagene CIS-FACTORIAL M61 internal marker reporter; actives raise or lower the signal
How it was run: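 Endogenous transcription factor activity in HepG2 is read through transiently transfected cis-element reporter units. After 24 h dosing, RNA undergoes reverse transcription, PCR and primer extension with 6-FAM before capillary electrophoresis; DMSO-referenced bidirectional fit.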

[3] = ATG_EGR_CIS: Attagene CIS-FACTORIAL HepG2 Assay for human Early Growth Response 1 (EGR1) (AID 2282938); conditions: HepG2 Attagene CIS-FACTORIAL EGR reporter mRNA; actives raise or lower the signal
How it was run: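 Activity is taken as induction or loss of reporter mRNA versus DMSO, fitted bidirectionally. Transcripts from cis-regulated reporter units in transiently transfected HepG2 were measured after 24 h by RT-PCR with capillary electrophoresis.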

[4] = ATG_M_19_CIS: Attagene CIS-FACTORIAL HepG2 Assay for M19 Transcription Factor (Internal Marker) (AID 2282939); conditions: HepG2 Attagene CIS-FACTORIAL M19 internal marker reporter; actives raise or lower the signal
How it was run: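 Transfect HepG2 with MRTU reporter library → dose chemical, 24 h → isolate total RNA, reverse-transcribe with oligo(dT) → PCR, 6-FAM label, HpaI cut (2 h, 37 C) → capillary electrophoresis. Bidirectional fit vs DMSO.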

[5] = ATG_Ets_CIS: Attagene CIS-FACTORIAL HepG2 Assay for human Erythroblast Transformation Specific (ETS) (AID 2282941); conditions: HepG2 ETS cis-reporter transcription, actives raise or lower the signal
How it was run: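 Cis-regulated reporter mRNA induction in HepG2 (transient transfection), 24 h exposure, RT-PCR plus capillary electrophoresis detection; DMSO serves as negative control and baseline.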

[6] = target: Hepatocyte nuclear factor 3-beta (Homo sapiens) (UniProt Q9Y261); assay: ATG_FoxA2_CIS: Attagene CIS-FACTORIAL HepG2 Assay for human Forkhead box A2 (FOXA2) (AID 2282942); conditions: HepG2 cis-reporter transcription factor activity, 24 h; actives raise or lower the signal
How it was run: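 Reporter transcript induction is measured by fluorescence after capillary electrophoresis of RT-PCR products from HepG2 cells exposed 24 h. Cis-regulated reporter units report endogenous factor activity; curves fitted both directions against DMSO.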

[7] = ATG_FoxO_CIS: Attagene CIS-FACTORIAL HepG2 Assay for human Forkhead box O (FoxO) (AID 2282943); conditions: HepG2 Attagene cis-reporter, FoxO element, mRNA; actives raise or lower the signal
How it was run: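 HepG2, transient MRTU transfection (cis element, endogenous TFs). Dose 24 h. TriZol RNA → oligo(dT) RT → PCR → 6-FAM primer extension → HpaI cut → CE. Gain/loss vs DMSO.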

[8] = ATG_GATA_CIS: Attagene CIS-FACTORIAL HepG2 Assay for human GATA Binding Protein (AID 2282944); conditions: HepG2 GATA cis-element reporter, Attagene multiplex mRNA; actives raise or lower the signal
How it was run: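 Transient MRTU transfection, HepG2, 24 h compound exposure. Total RNA → oligo(dT) RT → PCR → 6-FAM primer extension → HpaI cut → CE. Bidirectional fit vs DMSO.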

[9] = ATG_GLI_CIS: Attagene CIS-FACTORIAL HepG2 Assay for human Zinc Finger Protein GLI1 (AID 2282945); conditions: HepG2, Attagene cis-factorial reporter mRNA, GLI element; actives raise or lower the signal
How it was run: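 Bidirectional curve fits relative to DMSO, using reporter mRNA levels from RT-PCR plus capillary electrophoresis. Cells were HepG2 transiently carrying cis-regulated reporter constructs, harvested 24 h after dosing.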

[10] = ATG_GRE_CIS: Attagene CIS-FACTORIAL HepG2 Assay for human Glucocorticoid Response Elements (GRE) (AID 2282947); conditions: HepG2 GRE cis-reporter, Attagene multiplex mRNA; actives raise or lower the signal
How it was run: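 Reporter transcripts read by RT-PCR with capillary electrophoresis fluorescence after a 24 h chemical exposure of HepG2 cells transiently transfected with multiple cis-element reporter units. Gain or loss fitted against DMSO.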

[11] = ATG_ISRE_CIS: Attagene CIS-FACTORIAL HepG2 Assay for human Interferon Regulatory Factor 1 (IRF1) binding to an Interferon-Stimulated Response Element (ISRE) (AID 2282948); conditions: HepG2 ISRE cis-reporter (Attagene), mRNA transcription readout; actives raise or lower the signal
How it was run: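 Multiplexed mRNA reporter readout in human liver HepG2 cells: cis-element-driven reporters transfected, compound added for 24 h, transcripts amplified, fluorescently labelled and sized by capillary electrophoresis; curve fitting bidirectional against DMSO.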

[12] = ATG_M_32_CIS: Attagene CIS-FACTORIAL HepG2 Assay for M32 Transcription Factor (Internal Marker) (AID 2282949); conditions: HepG2 Attagene cis-factorial M32 reporter, mRNA; actives raise or lower the signal;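 also: background control marker of the multiplexed CIS panel rather than a real target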
How it was run: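 HepG2 transfectants (cis-regulated reporter transcription units) dosed 24 h. Reporter mRNA by RT-PCR plus CE, analysed as gain or loss relative to DMSO.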

[13] = ATG_M_06_CIS: Attagene CIS-FACTORIAL HepG2 Assay for M06 Transcription Factor (Internal Marker) (AID 2282950); conditions: HepG2 Attagene CIS-FACTORIAL M06 internal marker reporter; actives raise or lower the signal
How it was run: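 Read-out is fluorescence of labelled reporter cDNA fragments resolved by capillary electrophoresis after RT-PCR. Cells: HepG2 carrying transfected cis-promoter reporter units, treated 24 h. Gain or loss of signal fitted relative to DMSO.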

[14] = target: Hypoxia-inducible factor 1-alpha (Homo sapiens) (UniProt Q16665); assay: ATG_HIF1a_CIS: Attagene CIS-FACTORIAL HepG2 Assay for human Hypoxia Inducible Factor 1 (HIF1A) (AID 2282951); conditions: HepG2 Attagene cis-factorial HIF1a reporter transcription; actives raise or lower the signal
How it was run: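 Fluorescence intensity of capillary-separated, 6-FAM-labelled reporter amplicons gives mRNA induction in HepG2 cells carrying transfected cis-promoter reporter units; cells exposed 24 h, responses fitted up or down from DMSO.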

[15] = target: Hepatocyte nuclear factor 6 (Homo sapiens) (UniProt Q9UBC0); assay: ATG_HNF6_CIS: Attagene CIS-FACTORIAL HepG2 Assay for human Hepatocyte Nuclear Factor 6 (HNF6) (AID 2282952); conditions: HepG2 Attagene cis-factorial HNF6 reporter transcription; actives raise or lower the signal
How it was run: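 Twenty-four-hour chemical treatment of reporter-transfected HepG2 cells precedes RNA isolation, DNase-treated reverse transcription and PCR of reporter sequences. Labelled fragments are sized by capillary electrophoresis and fitted bidirectionally versus DMSO.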

[16] = target: Heat shock factor protein 1 (Homo sapiens) (UniProt Q00613); assay: ATG_HSE_CIS: Attagene CIS-FACTORIAL HepG2 Assay for human Heat Shock Transcription Factor 1 (HSE) (AID 2282953); conditions: HepG2 HSE cis-reporter, Attagene RNA transcription; actives raise or lower the signal
How it was run: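 HepG2, transient MRTU transfection, cis-promoter reporters (endogenous TF activity). 24 h compound. RNA → oligo(dT) RT → PCR → 6-FAM primer extension → HpaI cut → CE. Bidirectional fit vs DMSO.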

[17] = ATG_MRE_CIS: Attagene CIS-FACTORIAL HepG2 Assay for human Metal Responsive Element (MRE) (AID 2282954); conditions: HepG2 MRE cis-reporter transcription, Attagene multiplex; actives raise or lower the signal
How it was run: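 Endogenous MRE-dependent transcription read as reporter mRNA in transiently transfected human HepG2 cells at 24 h. RNA reverse-transcribed, PCR-amplified, labelled and resolved by capillary electrophoresis; gain or loss relative to DMSO.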

[18] = ATG_PBREM_CIS: Attagene CIS-FACTORIAL HepG2 Assay for human Phenobarbital-responsive Enhancer Module (PBREM) (AID 2282955); conditions: HepG2 PBREM cis-reporter, Attagene multiplexed transcription; actives raise or lower the signal
How it was run: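 Cells were transfected with cis-element reporter units and treated for 24 h, after which RNA was extracted and reporter transcripts measured by RT-PCR and capillary electrophoresis.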

[19] = target: Paired box protein Pax-6 (Homo sapiens) (UniProt P26367); assay: ATG_Pax6_CIS: Attagene CIS-FACTORIAL HepG2 Assay for human Paired Box 6 (PAX6) (AID 2282956); conditions: HepG2 CIS-FACTORIAL PAX6 reporter transcription, RNA readout; actives raise or lower the signal
How it was run: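 Fluorescent RT-PCR products separated by capillary electrophoresis report PAX6-linked promoter mRNA in HepG2 cells 24 h post-dose. Curves fitted bidirectionally, DMSO as negative control.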

[20] = target: Bile acid receptor (Homo sapiens) (UniProt Q96RI1); assay: ATG_IR1_CIS: Attagene CIS-FACTORIAL HepG2 Assay for human Nuclear Receptor Subfamily 1 Group H Member 4 (NR1H4), IR1 submotif (AID 2282946); conditions: IR1 reporter transcription, actives raise or lower the signal
How it was run: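 HepG2 cells transiently transfected with multiplexed cis-element reporter units read endogenous transcription factor activity. After 24 h compound exposure, reporter mRNA was quantified by RT-PCR, fluorescent labelling, HpaI digestion and capillary electrophoresis; bidirectional fitting versus DMSO baseline.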

Measured: AC50

Sequence of Hypoxia-inducible factor 1-alpha (Homo sapiens) (Q16665 whole entry, looked up): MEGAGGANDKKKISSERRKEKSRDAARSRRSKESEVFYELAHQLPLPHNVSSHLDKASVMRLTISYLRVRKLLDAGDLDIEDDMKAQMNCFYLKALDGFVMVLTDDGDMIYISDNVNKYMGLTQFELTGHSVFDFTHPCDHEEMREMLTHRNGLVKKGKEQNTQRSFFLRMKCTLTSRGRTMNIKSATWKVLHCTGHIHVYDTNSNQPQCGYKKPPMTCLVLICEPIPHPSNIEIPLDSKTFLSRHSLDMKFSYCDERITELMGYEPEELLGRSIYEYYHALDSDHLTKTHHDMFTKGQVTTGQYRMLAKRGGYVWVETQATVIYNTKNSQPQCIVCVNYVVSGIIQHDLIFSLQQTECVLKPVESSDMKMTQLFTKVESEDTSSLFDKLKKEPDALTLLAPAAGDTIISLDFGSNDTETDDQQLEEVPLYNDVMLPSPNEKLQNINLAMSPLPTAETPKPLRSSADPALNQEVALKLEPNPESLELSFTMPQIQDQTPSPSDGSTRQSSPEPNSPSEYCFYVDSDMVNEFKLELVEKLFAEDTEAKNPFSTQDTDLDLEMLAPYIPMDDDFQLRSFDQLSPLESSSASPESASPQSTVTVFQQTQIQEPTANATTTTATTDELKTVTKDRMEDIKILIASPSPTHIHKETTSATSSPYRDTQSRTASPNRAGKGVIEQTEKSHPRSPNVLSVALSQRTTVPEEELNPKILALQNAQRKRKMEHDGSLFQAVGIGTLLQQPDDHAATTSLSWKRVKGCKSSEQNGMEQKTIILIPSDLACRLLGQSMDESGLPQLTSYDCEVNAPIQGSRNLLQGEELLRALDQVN
Sequence of Paired box protein Pax-6 (Homo sapiens) (P26367 whole entry, looked up): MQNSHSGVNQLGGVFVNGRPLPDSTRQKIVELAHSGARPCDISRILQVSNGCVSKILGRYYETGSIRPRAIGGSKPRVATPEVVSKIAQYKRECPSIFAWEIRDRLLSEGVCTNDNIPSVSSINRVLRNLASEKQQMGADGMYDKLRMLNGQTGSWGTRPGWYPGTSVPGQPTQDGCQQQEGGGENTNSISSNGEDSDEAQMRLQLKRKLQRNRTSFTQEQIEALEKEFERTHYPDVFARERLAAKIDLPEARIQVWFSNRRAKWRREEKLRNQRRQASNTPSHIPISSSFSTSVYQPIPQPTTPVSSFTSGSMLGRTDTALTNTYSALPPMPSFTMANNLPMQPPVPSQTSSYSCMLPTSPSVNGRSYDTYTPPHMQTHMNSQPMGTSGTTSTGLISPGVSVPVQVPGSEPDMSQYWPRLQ
Sequence of Heat shock factor protein 1 (Homo sapiens) (Q00613 whole entry, looked up): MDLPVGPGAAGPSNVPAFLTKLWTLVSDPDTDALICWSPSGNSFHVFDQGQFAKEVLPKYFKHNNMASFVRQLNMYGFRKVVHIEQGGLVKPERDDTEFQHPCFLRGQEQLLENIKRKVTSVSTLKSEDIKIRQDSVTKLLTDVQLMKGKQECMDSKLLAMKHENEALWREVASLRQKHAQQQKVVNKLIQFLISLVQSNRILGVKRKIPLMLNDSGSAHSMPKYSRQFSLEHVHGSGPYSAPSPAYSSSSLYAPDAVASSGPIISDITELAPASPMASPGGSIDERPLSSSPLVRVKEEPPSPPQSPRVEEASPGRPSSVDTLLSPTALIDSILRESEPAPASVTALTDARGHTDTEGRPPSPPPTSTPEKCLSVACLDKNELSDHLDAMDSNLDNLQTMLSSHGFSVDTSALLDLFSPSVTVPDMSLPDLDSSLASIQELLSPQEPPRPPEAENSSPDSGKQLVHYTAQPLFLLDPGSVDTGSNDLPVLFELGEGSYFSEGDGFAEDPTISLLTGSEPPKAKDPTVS
Sequence of Hepatocyte nuclear factor 3-beta (Homo sapiens) (Q9Y261 whole entry, looked up): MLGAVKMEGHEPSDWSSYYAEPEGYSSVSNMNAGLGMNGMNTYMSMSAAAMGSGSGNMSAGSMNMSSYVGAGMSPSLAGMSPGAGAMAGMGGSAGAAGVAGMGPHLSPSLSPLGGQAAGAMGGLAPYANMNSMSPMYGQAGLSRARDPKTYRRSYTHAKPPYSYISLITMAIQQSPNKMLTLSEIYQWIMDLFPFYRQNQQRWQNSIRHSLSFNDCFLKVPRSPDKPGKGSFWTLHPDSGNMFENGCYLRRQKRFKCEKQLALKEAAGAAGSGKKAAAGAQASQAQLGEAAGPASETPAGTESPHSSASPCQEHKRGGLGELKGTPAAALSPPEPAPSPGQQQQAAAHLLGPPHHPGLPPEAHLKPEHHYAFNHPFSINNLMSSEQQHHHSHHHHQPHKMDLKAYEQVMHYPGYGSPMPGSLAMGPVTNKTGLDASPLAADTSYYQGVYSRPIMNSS
Sequence of Bile acid receptor (Homo sapiens) (Q96RI1 whole entry, looked up): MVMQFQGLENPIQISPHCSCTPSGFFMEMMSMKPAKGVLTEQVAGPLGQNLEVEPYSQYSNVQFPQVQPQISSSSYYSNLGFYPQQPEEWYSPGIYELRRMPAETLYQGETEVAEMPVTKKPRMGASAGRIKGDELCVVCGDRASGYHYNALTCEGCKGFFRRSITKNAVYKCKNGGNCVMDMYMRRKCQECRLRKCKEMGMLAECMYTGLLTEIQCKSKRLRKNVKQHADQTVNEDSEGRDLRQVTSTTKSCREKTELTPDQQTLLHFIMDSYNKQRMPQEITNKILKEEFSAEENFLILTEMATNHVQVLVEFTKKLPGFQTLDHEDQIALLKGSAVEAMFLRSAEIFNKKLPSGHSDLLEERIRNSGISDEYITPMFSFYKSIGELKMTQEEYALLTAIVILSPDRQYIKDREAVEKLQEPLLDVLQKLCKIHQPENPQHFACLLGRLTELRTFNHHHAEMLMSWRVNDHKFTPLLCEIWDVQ
Sequence of Hepatocyte nuclear factor 6 (Homo sapiens) (Q9UBC0 whole entry, looked up, the tested form may be a part): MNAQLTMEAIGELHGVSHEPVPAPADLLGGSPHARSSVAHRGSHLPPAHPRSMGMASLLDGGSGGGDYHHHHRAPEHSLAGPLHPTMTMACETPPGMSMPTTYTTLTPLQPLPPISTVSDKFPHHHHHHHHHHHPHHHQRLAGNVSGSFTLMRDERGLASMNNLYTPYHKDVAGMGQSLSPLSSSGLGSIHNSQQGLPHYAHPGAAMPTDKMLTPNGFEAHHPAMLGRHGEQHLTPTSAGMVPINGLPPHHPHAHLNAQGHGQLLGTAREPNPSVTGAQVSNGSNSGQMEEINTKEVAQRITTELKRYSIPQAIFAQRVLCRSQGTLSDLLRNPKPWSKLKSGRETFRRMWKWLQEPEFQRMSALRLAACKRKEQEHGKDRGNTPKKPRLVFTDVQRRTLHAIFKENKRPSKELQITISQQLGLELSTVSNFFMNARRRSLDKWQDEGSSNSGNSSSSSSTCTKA

Nc1ccc(Oc2ccc(N)cc2)cc1
not listed: [20]
inactive: all other assays above

c1ccc(N=Nc2ccccc2)cc1
not listed: [4] | [7] | [20]
inactive: all other assays above

Nc1ccc([N+](=O)[O-])cc1
not listed: [4] | [7] | [14]
inactive: all other assays above

Oc1ccccc1Cl
not listed: [4] | [7] | [14] | [20]
inactive: all other assays above

CC(C)(C)C(O)(CCc1ccc(Cl)cc1)Cn1cncn1 (stereo unspecified)
active: [17] 100 µM
not listed: [4] | [7] | [14] | [20]
inactive: all other assays above

CCOc1cccc(C2(N3CCN(c4ccccc4)CC3)CCC(C)CC2)c1 (stereo unspecified)
not listed: [4] | [14] | [16] | [20]
inactive: all other assays above

O=Cc1ccco1
not listed: [4] | [7] | [10] | [18] | [20]
inactive: all other assays above

CN(C)C(=O)Nc1ccc(Cl)cc1
not listed: [4] | [7] | [14]
inactive: all other assays above

[Cl-].[Cl-].[Hg+2]
not listed: [4] | [7] | [10] | [14] | [18] | [20]
inactive: all other assays above

COc1cc(C=O)cc2c1[C@H](COC(N)=O)[C@]1(OC(C)=O)ON2C[C@H]2[C@@H]1N2C(C)=O
active: [1] 0.1 µM | [5] 12.4 µM | [6] 62.3 µM | [7] 58.9 µM | [8] 10.8 µM | [11] 0.54 µM | [15] 9.05 µM | [16] 8.4 µM
not listed: [4] | [10] | [14] | [20]
inactive: all other assays above

O=C(O)C1C2CCC(O2)C1C(=O)O (stereo unspecified)
active: [9] 100 µM | [11] 61.9 µM | [12] 159 µM | [17] 149 µM | [18] 160 µM | [19] 123 µM
not listed: [4] | [7] | [14] | [20]
inactive: all other assays above

ClC1=C(Cl)[C@]2(Cl)[C@H]3[C@H]([C@@H]4C=C[C@H]3C4)[C@@]1(Cl)C2(Cl)Cl
active: [3] 33.4 µM | [17] 33.4 µM
not listed: [4] | [20]
inactive: all other assays above

C=CCc1ccc2c(c1)OCO2
not listed: [4] | [7] | [10] | [20]
inactive: all other assays above

CC(C)COC(=O)c1ccccc1C(=O)OCC(C)C
active: [1] 100 µM | [3] 73.4 µM | [11] 167 µM | [17] 109 µM | [19] 100 µM
not listed: [4] | [7] | [14] | [18]
inactive: all other assays above

Cc1ccc(N)c(N)c1
active: [3] 28.3 µM | [17] 29.1 µM
not listed: [4] | [7] | [20]
inactive: all other assays above
